# From the supplement of paper PMC8728848
# The entries come from a sample that favours the strongest signals as a whole.
# B1: Gal 8 (Mus musculus), Q9JL15 (protein)
# chain: MGGSHHHHHHGMASMLSLNNLQNIIYNPIIPYVGTITEQLKPGSLIVIRGHVPKDSERFQVDFQLGNSLKPRADVAFHFNPHFKRSSCIVCNTLTQEKWGWEEITYDMPFRKEKSFEIVFMVLKNKFQVAVNGRHVLLYAHRISPEQIDTVGIYGKVNIHSIGFRFSSASALPHTLGDLQSMETSALGLTQINRENIQKPGKLQLSLPFEARLNASMGPGRTVVIKGEVNTNARSFNVDLVAGKTRDIALHLNPHLNVKAFVRNSFLQDAWGEEERNITCFPFSSGMYFEMIIYCDVREFKVAINGVHSLEYKHRFKDLSSIDTLSVDGDIRLLDVRSW
# How the values were obtained:
# Experiment in all cases: glycan array binding signal (z-score within array); higher = stronger binding
# Settings in all cases: glycan notation: IUPAC condensed, linker removed; mutation: R82H, R255H
# [1] = target: Gal(b1-4)GlcNAc(b1-3)Gal(b1-4)GlcNAc(b1-3)[Gal(b1-4)GlcNAc(b1-3)Gal(b1-4)GlcNAc(b1-6)]GalNAc
# Summary of the method: (§1)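 Glycan array binding is given as a within-array Z-score, which can be read as non-binding when negative. The arrays, 3228 of them, came from the Consortium for Functional Glycomics database and were retained only where the protein sequence was available. Z-scores were averaged across arrays of the same protein sequence at different concentrations or buffers and across linkers.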
# Gal4S(b1-4)GlcNAc = target: Gal4S(b1-4)GlcNAc
# Summary of the method: as §1
# Gal6S(b1-3)GlcNAc6S = target: Gal6S(b1-3)GlcNAc6S
# Summary of the method: as §1
# [2] = target: GalNAc(a1-3)GalNAc(b1-3)Gal(a1-4)Gal(b1-4)Glc
# Summary of the method: as §1
# GalNAc(b1-3)GalNAc = target: GalNAc(b1-3)GalNAc
# Summary of the method: as §1
# GalNAc(b1-4)GlcNAc = target: GalNAc(b1-4)GlcNAc
# Summary of the method: as §1
# [3] = target: GalNAc(b1-4)GlcNAc(b1-3)GalNAc(b1-4)GlcNAc
# Summary of the method: as §1
# [4] = target: GlcA3S(b1-3)Gal(b1-4)GlcNAc(b1-3)Gal(b1-4)Glc
# Summary of the method: as §1
# [5] = target: GlcNAc(b1-2)Man(a1-3)[GlcNAc(b1-4)][GlcNAc(b1-2)Man(a1-6)]Man(b1-4)GlcNAc(b1-4)[Fuc(a1-6)]GlcNAc
# Summary of the method: as §1
# [6] = target: GlcNAc(b1-3)Gal(b1-4)GlcNAc(b1-3)Gal(b1-4)GlcNAc(b1-2)[GlcNAc(b1-3)Gal(b1-4)GlcNAc(b1-3)Gal(b1-4)GlcNAc(b1-6)]Man(a1-6)[GlcNAc(b1-3)Gal(b1-4)GlcNAc(b1-3)Gal(b1-4)GlcNAc(b1-2)Man(a1-3)]Man(b1-4)GlcNAc(b1-4)[Fuc(a1-6)]GlcNAc
# Summary of the method: as §1
# [7] = target: GlcNAc(b1-3)Gal(b1-4)GlcNAc(b1-3)Gal(b1-4)GlcNAc(b1-3)Gal(b1-4)GlcNAc(b1-2)Man(a1-3)[GlcNAc(b1-3)Gal(b1-4)GlcNAc(b1-3)Gal(b1-4)GlcNAc(b1-3)Gal(b1-4)GlcNAc(b1-2)Man(a1-6)]Man(b1-4)GlcNAc(b1-4)GlcNAc
# Summary of the method: as §1
# [8] = target: GlcNAc(b1-3)Gal(b1-4)GlcNAc(b1-3)Gal(b1-4)GlcNAc(b1-3)Gal(b1-4)GlcNAc(b1-2)[GlcNAc(b1-3)Gal(b1-4)GlcNAc(b1-3)Gal(b1-4)GlcNAc(b1-3)Gal(b1-4)GlcNAc(b1-6)]Man(a1-6)[GlcNAc(b1-3)Gal(b1-4)GlcNAc(b1-3)Gal(b1-4)GlcNAc(b1-3)Gal(b1-4)GlcNAc(b1-2)Man(a1-3)]Man(b1-4)GlcNAc(b1-4)[Fuc(a1-6)]GlcNAc
# Summary of the method: as §1
# [9] = target: GlcNAc(b1-3)Gal(b1-4)GlcNAc(b1-3)Gal(b1-4)GlcNAc(b1-3)Gal(b1-4)GlcNAc(b1-3)Gal(b1-4)GlcNAc(b1-2)Man(a1-3)[GlcNAc(b1-3)Gal(b1-4)GlcNAc(b1-3)Gal(b1-4)GlcNAc(b1-3)Gal(b1-4)GlcNAc(b1-3)Gal(b1-4)GlcNAc(b1-2)Man(a1-6)]Man(b1-4)GlcNAc(b1-4)GlcNAc
# Summary of the method: as §1
# [10] = target: GlcNAc(b1-3)Gal(b1-4)GlcNAc(b1-3)Gal(b1-4)GlcNAc(b1-3)Gal(b1-4)GlcNAc(b1-3)Gal(b1-4)GlcNAc(b1-2)Man(a1-3)[GlcNAc(b1-3)Gal(b1-4)GlcNAc(b1-3)Gal(b1-4)GlcNAc(b1-3)Gal(b1-4)GlcNAc(b1-3)Gal(b1-4)GlcNAc(b1-2)Man(a1-6)]Man(b1-4)GlcNAc(b1-4)[Fuc(a1-6)]GlcNAc
# Summary of the method: as §1
# [11] = target: GlcNAc(b1-3)Gal(b1-4)GlcNAc(b1-3)Gal(b1-4)GlcNAc(b1-3)Gal(b1-4)GlcNAc(b1-3)Gal(b1-4)GlcNAc(b1-2)[GlcNAc(b1-3)Gal(b1-4)GlcNAc(b1-3)Gal(b1-4)GlcNAc(b1-3)Gal(b1-4)GlcNAc(b1-3)Gal(b1-4)GlcNAc(b1-6)]Man(a1-6)[GlcNAc(b1-3)Gal(b1-4)GlcNAc(b1-3)Gal(b1-4)GlcNAc(b1-3)Gal(b1-4)GlcNAc(b1-3)Gal(b1-4)GlcNAc(b1-2)Man(a1-3)]Man(b1-4)GlcNAc(b1-4)[Fuc(a1-6)]GlcNAc
# Summary of the method: as §1
# [12] = target: GlcNAc(b1-3)Gal(b1-4)GlcNAc(b1-6)[Gal(b1-3)]GalNAc
# Summary of the method: as §1
# [13] = target: GlcNAc(b1-4)GlcNAc(b1-4)GlcNAc
# Summary of the method: as §1
# [14] = target: Man(a1-2)Man(a1-6)[Man(a1-3)]Man(a1-6)[Man(a1-2)Man(a1-2)Man(a1-3)]Man
# Summary of the method: as §1
# Man(a1-3)[Man(a1-6)]Man = target: Man(a1-3)[Man(a1-6)]Man
# Summary of the method: as §1
# [15] = target: Man(a1-3)[Man(a1-6)]Man(a1-6)[Man(a1-2)Man(a1-3)]Man(b1-4)GlcNAc(b1-4)GlcNAc
# Summary of the method: as §1
# Neu5Ac(a2-3)Gal = target: Neu5Ac(a2-3)Gal
# Summary of the method: as §1
# [16] = target: Neu5Ac(a2-3)Gal(b1-3)GlcNAc
# Summary of the method: as §1
# [17] = target: Neu5Ac(a2-3)Gal(b1-3)GlcNAc(b1-2)Man(a1-3)[Neu5Ac(a2-3)Gal(b1-3)GlcNAc(b1-2)Man(a1-6)]Man(b1-4)GlcNAc(b1-4)GlcNAc
# Summary of the method: as §1
# [18] = target: Neu5Ac(a2-3)Gal(b1-4)GlcNAc(b1-3)Gal(b1-4)GlcNAc(b1-3)Gal(b1-4)GlcNAc
# Summary of the method: as §1
# [19] = target: Neu5Ac(a2-3)Gal(b1-4)GlcNAc(b1-3)Gal(b1-4)GlcNAc(b1-3)[Neu5Ac(a2-3)Gal(b1-4)GlcNAc(b1-3)Gal(b1-4)GlcNAc(b1-6)]GalNAc
# Summary of the method: as §1
# [20] = target: Neu5Ac(a2-6)Gal(b1-4)GlcNAc(b1-3)GalNAc
# Summary of the method: as §1
# [21] = target: Neu5Ac(a2-6)Gal(b1-4)GlcNAc6S
# Summary of the method: as §1
# [22] = target: Neu5Ac(a2-8)Neu5Ac(a2-3)[GalNAc(b1-4)]Gal(b1-4)Glc
# Summary of the method: as §1
binder,measurement,setting,value
B1,glycan array binding signal (z-score),[1],0.053
same,glycan array binding signal (z-score),Gal4S(b1-4)GlcNAc,-0.22
same,glycan array binding signal (z-score),Gal6S(b1-3)GlcNAc6S,-0.186
same,glycan array binding signal (z-score),[2],-0.214
same,glycan array binding signal (z-score),GalNAc(b1-3)GalNAc,-0.259
same,glycan array binding signal (z-score),GalNAc(b1-4)GlcNAc,-0.245
same,glycan array binding signal (z-score),[3],-0.271
same,glycan array binding signal (z-score),[4],-0.198
same,glycan array binding signal (z-score),[5],-0.278
same,glycan array binding signal (z-score),[6],5.44
same,glycan array binding signal (z-score),[7],4.25
same,glycan array binding signal (z-score),[8],4.84
same,glycan array binding signal (z-score),[9],7.01
same,glycan array binding signal (z-score),[10],6.24
same,glycan array binding signal (z-score),[11],6.71
same,glycan array binding signal (z-score),[12],-0.251
same,glycan array binding signal (z-score),[13],-0.255
same,glycan array binding signal (z-score),[14],-0.276
same,glycan array binding signal (z-score),Man(a1-3)[Man(a1-6)]Man,-0.24
same,glycan array binding signal (z-score),[15],-0.246
same,glycan array binding signal (z-score),Neu5Ac(a2-3)Gal,-0.259
same,glycan array binding signal (z-score),[16],-0.217
same,glycan array binding signal (z-score),[17],0.022
same,glycan array binding signal (z-score),[18],-0.148
same,glycan array binding signal (z-score),[19],-0.255
same,glycan array binding signal (z-score),[20],-0.062
same,glycan array binding signal (z-score),[21],-0.2
same,glycan array binding signal (z-score),[22],-0.268
